Bioassay records: PubChem BioAssay, several laboratories
CYP2C19 inh: blockers of cytochrome P450 2C19 activity – biochemical, luminescence, ADME assay, primary screen; CYP2C19 Supersomes, luciferin-H EGE luminescence, 30 min; inhibition, % at 5 µM; hit rate 21% among 96,000;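 active means CYP2C19 inhibition above a set limit at 5 µM in the primary screen, cut at about 50% in these data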;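 further: plate controls were negative control wells for no effect and 2.5 mM tranylcypromine positive control for full effect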
Cav3 T inh: Cav3.2 calcium influx blockers – cell-based, Fluo-4 calcium fluorescence, FDSS, MLSMR library, primary screen | Voltage-dependent T-type calcium channel subunit alpha-1H (Homo sapiens), O95180 | Cav3.2-expressing cells; stronger effect = lower value | B-score at 10 µM | hit rate 4% among 100,000 | AID 449739, 2010;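 active means single-dose well whose peak fluorescence ratio is a statistical outlier from its plate by either plate-standardised score or position-corrected B-score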
CYP2C9 act: human CYP2C9 activators, primary screen, biochemical, luminescence. recombinant CYP2C9, luciferin-H conversion; stronger effect = higher value; factor 1 = untreated enzyme, 0 = blocked. activation factor at 5 µM. Cytochrome P450 2C9 (Homo sapiens), P11712. hit rate 1.4% among 96,000;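 active means activation factor of 2 or more for CYP2C9 at a 5 µM dose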;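 further: 0 = sulfaphenazole-blocked wells and 1 = vehicle-only wells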
CYP2C9 inh: blockers of cytochrome P450 2C9 activity – biochemical, luminescence, ADME assay, primary screen | P11712 | CYP2C9 Supersomes, luciferin-H conversion | inhibition, % at 5 µM | hit rate 20% among 96,000;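 active means blocking of liver enzyme CYP2C9 beyond about 50% at 5 µM, limit read from the data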
CYP2C19 act: human CYP2C19 activators, primary screen, biochemical, luminescence; recombinant CYP2C19, luciferin-H EGE luminescence; stronger effect = higher value; 0 = fully inhibited enzyme, 1 = untreated enzyme; activation factor at 5 µM; 96,000 tested, under 10 active; AID 1025, 2008;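 active means activation factor of at least 2 at 5 µM in the primary screen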;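 further: 0 = wells with 2.5 mM tranylcypromine and 1 = vehicle-only wells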
* = called active by the depositor. Sampled rows, rich in hits. Any-hit rate of the full collection: about 27%.

Results for COc1ccc(N2CCN(Cc3nc4c(c(=O)[nH]c(=O)n4C)n3CC(C)=O)CC2)cc1 ?
Cav3 T inh: 1.1

What do the screens show for `CCOc1ccc(CCNC(=O)c2cc3sccc3n2C)cc1OCC`?
CYP2C19 inh: 94*; CYP2C9 act: 0.3; CYP2C9 inh: 67*; CYP2C19 act: 0.1

Results for CC(C)CCSc1nc(N)c(C#N)cc1C#N ?
CYP2C19 inh: 14; Cav3 T inh: -0.15; CYP2C9 act: 0.8; CYP2C9 inh: 24; CYP2C19 act: 0.9

What do the screens show for `O=C(Oc1cccc2c(O)cccc12)c1ccccc1`?
CYP2C19 inh: 84*; Cav3 T inh: -2.8; CYP2C9 act: 0.3; CYP2C9 inh: 73*; CYP2C19 act: 0.2

How did Cc1ccc(N(CC(=O)Nc2cc(Cl)ccc2Oc2ccccc2)S(C)(=O)=O)c(C)c1 do in these assays?
CYP2C19 inh: 61*; Cav3 T inh: -4; CYP2C9 act: 0.5; CYP2C9 inh: 46; CYP2C19 act: 0.4

What do the screens show for `Cc1ccc(CNC(=O)CSc2nc3n[nH]c(C)c3c(=N)n2-c2cccc(C)c2)cc1`?
CYP2C19 inh: 66*; Cav3 T inh: -2.9; CYP2C9 act: 0.5; CYP2C9 inh: 54*; CYP2C19 act: 0.3

What do the screens show for `COc1ccccc1-n1cnc2cc(NCc3cccs3)ccc21`?
CYP2C19 inh: 70*; Cav3 T inh: -3.7; CYP2C9 act: 1.7; CYP2C9 inh: -70; CYP2C19 act: 0.3

What do the screens show for `CCOC(=O)C1CCN(C(=O)CCNC(=O)Cn2ccc3ccccc3c2=O)CC1`?
CYP2C19 inh: 5; Cav3 T inh: 0.51; CYP2C9 act: 1.1; CYP2C9 inh: -11; CYP2C19 act: 1

What do the screens show for `CC(C)(C)OC(=O)NNC(=O)c1ccc(Cl)cc1`?
CYP2C19 inh: 46; Cav3 T inh: 0.84; CYP2C9 act: 0.8; CYP2C9 inh: 24; CYP2C19 act: 0.5

What do the screens show for `CCOC(=O)Cn1c(C(=O)OCC)cc2sccc21`?
CYP2C19 inh: 35; Cav3 T inh: -0.43; CYP2C9 act: 0.6; CYP2C9 inh: 41; CYP2C19 act: 0.7

How did Cn1c(Cn2nnc3ccccc32)nnc1SCC(N)=O do in these assays?
CYP2C19 inh: -20; Cav3 T inh: 0.017; CYP2C9 act: 1.2; CYP2C9 inh: -19; CYP2C19 act: 1.2

What do the screens show for `CCCNC(=O)NC(=O)CSc1nc2ccccc2n1CC(C)C`?
CYP2C19 inh: 88*; Cav3 T inh: -2.2; CYP2C9 act: 0.5; CYP2C9 inh: 53*; CYP2C19 act: 0.1

How did CCN=C1SC(CC(=O)Nc2ccccc2OCC)C(=O)N1CC (stereo unspecified) do in these assays?
CYP2C19 inh: 76*; Cav3 T inh: 1.4; CYP2C9 act: 1.4; CYP2C9 inh: -36; CYP2C19 act: 0.2

How did C[C@]12CC[C@H]3C(=CCc4cc(O)ccc43)[C@@H]1CCC2=O do in these assays?
Cav3 T inh: -0.74

What do the screens show for `COC(=O)c1sc2ccccc2c1-n1cccc1C(=O)C(=O)Nc1ccc(F)cc1`?
CYP2C19 inh: 33; CYP2C9 act: 0; CYP2C9 inh: 100*; CYP2C19 act: 0.7

How did CS(=O)(=O)N(CC(=O)NCc1ccc(Cl)cc1)C1CCCCC1 do in these assays?
Cav3 T inh: 0.076

How did CCOc1ccc(-c2[nH]ncc2Oc2ccccc2OCC)c(O)c1 do in these assays?
CYP2C19 inh: 90*; Cav3 T inh: -2.8; CYP2C9 act: 0.1; CYP2C9 inh: 88*; CYP2C19 act: 0.1

How did COc1ccc(/C=N/n2cncn2)cc1COc1ccc(NC(C)=O)cc1 do in these assays?
CYP2C19 inh: 61*; Cav3 T inh: -0.021; CYP2C9 act: 0.3; CYP2C9 inh: 69*; CYP2C19 act: 0.4

How did C=CCNc1ncnc2c1[nH]c1ccc(Cl)cc12 do in these assays?
CYP2C19 inh: 34; Cav3 T inh: 0.56; CYP2C9 act: 0.4; CYP2C9 inh: 64*; CYP2C19 act: 0.7

Results for Cc1cc2nsnc2c(S(=O)(=O)NCC(=O)O)c1C ?
CYP2C19 inh: 6; Cav3 T inh: 2; CYP2C9 act: 0.8; CYP2C9 inh: 19; CYP2C19 act: 0.9

Results for Cc1cc(O)c(/C=N/Nc2cccc(Cl)c2)c(=O)o1 ?
CYP2C19 inh: 58*; Cav3 T inh: -0.13; CYP2C9 act: 0.3; CYP2C9 inh: 71*; CYP2C19 act: 0.4

How did Cc1cc(C)n(-c2nc3ccccc3nc2N2CCN(C(=O)c3ccc(Cl)cc3)CC2)n1 do in these assays?
CYP2C19 inh: 48; Cav3 T inh: -0.35; CYP2C9 act: 0.4; CYP2C9 inh: 60*; CYP2C19 act: 0.5

What do the screens show for `O=S(=O)(c1cnc[nH]1)N1CCN(c2ccc(Cl)cc2)CC1`?
CYP2C19 inh: 96*; Cav3 T inh: -0.16; CYP2C9 act: 0.2; CYP2C9 inh: 81*; CYP2C19 act: 0

How did CC(C)CC(CO)N1CCN(C(=O)c2ccccc2)CCC1=O (stereo unspecified) do in these assays?
Cav3 T inh: 0.15

What do the screens show for `Clc1ccc(OCCSCc2nc3ccccc3[nH]2)cc1`?
CYP2C19 inh: 64*; Cav3 T inh: -8.3*; CYP2C9 act: 0.4; CYP2C9 inh: 57*; CYP2C19 act: 0.4

How did Cc1cc(NC(=O)Cn2c(=O)c3c(ncn3CCC(C)C)n(Cc3ccccc3)c2=O)no1 do in these assays?
Cav3 T inh: -1.7

How did C=CCOc1nc2c(c(=O)n(C)c(=O)n2C)n1Cc1c(Cl)cccc1Cl do in these assays?
CYP2C19 inh: 62*; Cav3 T inh: 0.49; CYP2C9 act: 0.6; CYP2C9 inh: 44; CYP2C19 act: 0.4

What do the screens show for `COc1ccc(NC(=O)CN2CCN(CC(=O)Nc3cc(OC)cc(OC)c3)CC2)cc1`?
CYP2C19 inh: 56*; CYP2C9 act: 0.4; CYP2C9 inh: 61*; CYP2C19 act: 0.4

Results for CC(=O)/C(=N/Nc1ccccc1C)N1CCOCC1 ?
CYP2C19 inh: 17; Cav3 T inh: 0.73; CYP2C9 act: 1; CYP2C9 inh: -3; CYP2C19 act: 0.8

How did CC1(C)CC(=O)C=C(NNC(=O)c2ccccc2O)C1 do in these assays?
CYP2C19 inh: -6; Cav3 T inh: 2.5; CYP2C9 act: 0.8; CYP2C9 inh: 22; CYP2C19 act: 1.1

How did COc1ccc(C(=O)CC2OC(=O)c3c2ccc(OC)c3OC)cc1 (stereo unspecified) do in these assays?
CYP2C19 inh: 80*; Cav3 T inh: 0.63; CYP2C9 act: 0.7; CYP2C9 inh: 34; CYP2C19 act: 0.2

What do the screens show for `COC(=O)C1=C(CN2CCCc3ccccc32)NC(=O)NC1c1ccc(F)cc1` (stereo unspecified)?
CYP2C19 inh: 72*; Cav3 T inh: -3.9*; CYP2C9 act: 0.6; CYP2C9 inh: 42; CYP2C19 act: 0.3

What do the screens show for `CC(C)(C)SCCNC(=O)c1ccc(Cl)c(S(=O)(=O)N2CCOCC2)c1`?
Cav3 T inh: 0.22
